Results from PubChem BioAssay (NCATS).
Records with an inconclusive call do not appear. Calls of active or inactive are those of the source. Unless noted, calls come from the whole dose curve; as a rule, active = well fitted curve in either direction with a large enough effect (not every such curve was filed as active); inconclusive = small, poorly fitted or top-dose-only effect, or another doubt; inactive = flat fitted curve, though single readings scatter.

What was measured:
[1] = biological target: Lysosomal acid glucosylceramidase (Homo sapiens) (UniProt P04062); assay: Glucocerebrosidase-p2 (AID 348; in the data active = potency below about 10 µM; note: potency is the fitted concentration of half-maximal effect); conditions: purified GBA, blue fluorogenic substrate, 40 min
Procedure, shortened: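 Compounds titrated from 0.6 nM upwards against 0.2 nM enzyme in pH 5.9 citric acid/KH2PO4, taurocholate, tween-20; blue fluorogenic substrate 80 uM, 40 min room temperature, stopped and read Ex 365/Em 440 for AC50.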

[2] = AP1 Signaling Pathway (AID 357); conditions: ME-180 AP-1-bla reporter, EGF-induced, beta-lactamase ratio, 5 h; at 7.69 µM (top of the series) unless noted;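 note: ME-180 reporter cells stimulated with EGF at its EC50 level; % is set by controls: 0 for no effect and ±100 for the full control effect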
Procedure, shortened: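 First, ME-180 AP-1-bla cells were cultured overnight at 37 °C in low-serum Opti-MEM. Next, titrated compounds with EC50 EGF were incubated 5 hours. Finally, CCF4 was added for 2.5 hours and the 460/530 nm ratio recorded.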

[3] = biological target: Cytochrome P450 1A2 (Homo sapiens) (UniProt P05177); assay: p450-cyp1a2 (AID 410; calls by dose curve; note: potency is the fitted concentration of half-maximal effect;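 for activity change, negative = inhibition: -100% = full effect of reference inhibitor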); conditions: recombinant CYP1A2, luciferin-ME demethylation, luminescence; series mostly up to 57 µM
Procedure, shortened: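 Luminescent readout of luciferin formed from Luciferin-ME by human CYP1A2; data normalized against complete inhibition by 57 uM furafylline. Enzyme 20nM, substrate 100uM at Km, 100mM KPO4 buffer, 60 min reaction at room temperature.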

[4] = Stat Signaling Pathway (AID 446); conditions: ME-180 SIE beta-lactamase reporter, IL-6 stimulated, 5 h; at 7.69 µM (top of the series) unless noted;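 note: ME-180 cervical cancer cells given 40 pM IL-6 alongside compound; SIE-controlled beta-lactamase reporter measured as 460/530 nm FRET emission ratio; % is set by controls: 0 for no effect and ±100 for the full control effect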
Procedure, shortened: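 ME-180 cells carrying a SIE-driven beta-lactamase reporter are stimulated with 40 pM IL-6 for 5 h at 37C in the presence of compound. The 460/530 nm FRET substrate ratio is read after 2.5 h at RT. Data are normalised to 300 pM IL-6 and to 125 nM JAK inhibitor controls.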

[5] = biological target: Glucocorticoid receptor (Homo sapiens) (UniProt P04150); assay: GR-EFC Redistribution (AID 451; calls by dose curve; note: potency is the fitted concentration of half-maximal effect); conditions: CHO-K1 GR-EFC translocation, beta-gal luminescence, 2 h
Procedure, shortened: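 CHO-K1 cells expressing nuclear EA and GR-ED fragments of b-gal; compounds titrated up to 46 uM final, 2 h at 37 C. GR nuclear translocation read as complemented b-gal luminescence after 1 h RT detection.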

[6] = biological target: Mitogen-activated protein kinase 10 (Mus musculus) (UniProt Q61831); assay: JNK3 AlphaScreen Assay (AID 530); conditions: JNK3 lysate, c-Jun phosphorylation; series mostly up to 57.1 µM;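 note: kinase came from lysate of stimulated human HepG2 cells; signal reports phosphorylation of biotinylated GST-cJun 1-79 at Ser73 with 10 µM ATP; % is set by controls: 0 for no effect and ±100 for the full control effect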
Procedure, shortened: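 Pre-activated (IL-1β/TNFα) JNK3 in HepG2 lysates phosphorylates biotin-GST-cJun(1-79), 10 uM ATP; anti-phospho-cJun(Ser73) AlphaScreen read at room temperature, pH 7.6 Tris buffer. Compounds pre-incubated 15 min as titrations.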

[7] = biological target: 3',5'-cyclic-AMP phosphodiesterase 4B (Homo sapiens) (UniProt Q07343); assay: qHTS Assay for Inhibitors of PDE-IV (AID 607; active = well fitted activation curve with a large enough effect in the main read-out, with a control signal flat, not every such curve was filed as active; note: % of control where 0% means no effect); conditions: HEK293 ACTOne CNG channel cells, membrane potential fluorescence; series mostly up to 22.9 µM
Procedure, shortened: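 HEK293 ACTOne cells with CNG channel (1000/well), endogenous PDE4; membrane potential dye, compounds up to 22.9 uM final. Fluorescence Ex 535/Em 590; RO 20-1724 (100 uM final) as reference.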

[8] = biological target: Cytochrome P450 3A4 (Homo sapiens) (UniProt P08684); assay: qHTS Assay for Activators of Cytochrome P450 3A4 (AID 885; active = well fitted curve in the direction sought with a large enough effect; an effect the other way counts as inactive or inconclusive; note: nearly all actives have a fitted effect of over 65% in size; note: potency is the fitted concentration of half-maximal effect); conditions: recombinant CYP3A4, Luciferin-PPXE luminescence, 60 min; series mostly up to 57.1 µM
Procedure, shortened: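 Human CYP3A4 (20 nM) with Luciferin-PPXE at 25 uM (its KM) in 200 mM KPO4; 10 min compound preincubation, then NADPH regeneration and 60 min reaction at RT. Luciferin read by luminescence; normalized to 57 uM ketoconazole full inhibition.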

[9] = biological target: Cytochrome P450 2D6 (Homo sapiens) (UniProt P10635); assay: qHTS Assay for Inhibitors and Substrates of Cytochrome P450 2D6 (AID 891; active = well fitted curve in the direction sought with a large enough effect; an effect the other way counts as inactive or inconclusive; note: potency is the fitted concentration of half-maximal effect; nearly all actives have a fitted effect of over 60% in size); conditions: recombinant CYP2D6, luciferin-ME EGE luminescence; series mostly up to 57.1 µM
Procedure, shortened: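 Human CYP2D6 (5 nM) with 30 uM Luciferin-ME EGE (at Km) in 100 mM KPO4, compound preincubated 10 min, then NADPH regeneration system for 60 min at room temperature. Luciferin read by luminescence; normalized to 1.43 uM quinidine.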

[10] = qHTS Assay for Lipid Storage Modulators (AID 1519; calls by dose curve); conditions: Drosophila S3 cells, BODIPY lipid droplet/cell ratio, laser cytometry, cells loaded with oleic acid; for activity change, negative = inhibition: at 57.5 µM (top of the series)
Procedure, shortened: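 Cells seeded at 5,000 per well were treated with compounds over a concentration series and loaded with oleic acid (400 uM, as added). Lipid droplet fluorescence (488 nm excitation, 500-530 nm channel) was read by laser-scanning cytometry and normalized to 20 uM Triacsin C.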

[11] = NFAT Signaling Pathway (AID 444); conditions: Jurkat NFAT-bla M1, carbachol, beta-lactamase ratio, 5 h; at 7.69 µM (top of the series) unless noted;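 note: carbachol stimulus at about its EC50 of 1 µM final; % is set by controls: 0 for no effect and ±100 for the full control effect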
Procedure, shortened: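 Jurkat cells with NFAT-driven β-lactamase reporter and co-expressed M1 receptor, stimulated with carbachol (final 1 uM, ~EC50), compound titration, 5 h at 37 °C. CCF4 loaded 1 h at RT; 460/530 nm ratio gave %activity and AC50.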

[12] = biological target: Glucocorticoid receptor (Homo sapiens) (UniProt P04150); assay: GR-GFP Redistribution (AID 450;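 active = compounds whose dose series gives a full or clear partial fitted curve of increased nuclear translocation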; note: potency is the fitted concentration of half-maximal effect); conditions: U2OS GR-GFP nuclear translocation, laser cytometry, 2 h
[13] = biological target: Ubiquitin carboxyl-terminal hydrolase 1 (Homo sapiens) (UniProt O94782); assay: Inhibitors of USP1/UAF1: Pilot qHTS (AID 504865; active = well fitted curve in the direction sought with a large enough effect; an effect the other way counts as inactive or inconclusive; note: nearly all actives have a fitted effect of over 35% in size; note: potency is the fitted concentration of half-maximal effect); conditions: purified USP1/UAF1, Ub-rhodamine cleavage fluorescence; series mostly up to 54.9 µM
Procedure, shortened: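 Deubiquitinase activity followed as kinetic rhodamine fluorescence release from 150 nM Ub-Rho. 1 nM USP1/UAF1 with compound, after 15 min room-temperature preincubation, in HEPES pH 7.8 buffer containing TCEP, EDTA, BSA and Tween-20.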

[14] = measured here: cell count channel max response
[15] = measured here: lipid channel max response

Chain of Cytochrome P450 1A2 (Homo sapiens) (P05177 whole entry, looked up): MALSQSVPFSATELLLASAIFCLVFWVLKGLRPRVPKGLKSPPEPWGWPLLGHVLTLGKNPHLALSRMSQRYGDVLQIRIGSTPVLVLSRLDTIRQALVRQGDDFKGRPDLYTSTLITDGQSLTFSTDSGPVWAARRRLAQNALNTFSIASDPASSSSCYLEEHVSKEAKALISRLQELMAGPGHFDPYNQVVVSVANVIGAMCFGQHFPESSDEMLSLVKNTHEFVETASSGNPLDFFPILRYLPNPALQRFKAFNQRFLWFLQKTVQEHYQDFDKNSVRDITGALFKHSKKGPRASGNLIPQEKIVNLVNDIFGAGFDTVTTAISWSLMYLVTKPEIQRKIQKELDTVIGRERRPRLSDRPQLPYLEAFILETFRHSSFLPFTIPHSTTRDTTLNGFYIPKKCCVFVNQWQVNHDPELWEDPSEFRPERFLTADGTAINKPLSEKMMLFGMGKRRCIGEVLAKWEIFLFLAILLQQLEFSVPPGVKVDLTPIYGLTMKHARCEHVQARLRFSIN
Chain of Cytochrome P450 3A4 (Homo sapiens) (P08684 whole entry, looked up): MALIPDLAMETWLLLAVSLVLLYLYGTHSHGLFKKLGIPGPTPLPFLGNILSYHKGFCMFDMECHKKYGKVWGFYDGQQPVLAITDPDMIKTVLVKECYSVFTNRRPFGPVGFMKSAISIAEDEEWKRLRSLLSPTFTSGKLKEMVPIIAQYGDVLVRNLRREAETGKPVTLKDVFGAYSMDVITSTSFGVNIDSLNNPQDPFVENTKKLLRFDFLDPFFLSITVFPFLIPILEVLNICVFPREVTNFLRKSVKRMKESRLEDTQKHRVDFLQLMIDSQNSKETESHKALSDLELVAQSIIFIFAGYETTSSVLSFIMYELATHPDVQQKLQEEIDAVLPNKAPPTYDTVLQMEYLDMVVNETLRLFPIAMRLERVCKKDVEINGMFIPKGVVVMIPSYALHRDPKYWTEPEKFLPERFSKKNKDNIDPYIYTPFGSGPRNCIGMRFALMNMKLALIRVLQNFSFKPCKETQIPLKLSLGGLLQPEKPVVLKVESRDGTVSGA
Chain of Ubiquitin carboxyl-terminal hydrolase 1 (Homo sapiens) (O94782 whole entry, looked up): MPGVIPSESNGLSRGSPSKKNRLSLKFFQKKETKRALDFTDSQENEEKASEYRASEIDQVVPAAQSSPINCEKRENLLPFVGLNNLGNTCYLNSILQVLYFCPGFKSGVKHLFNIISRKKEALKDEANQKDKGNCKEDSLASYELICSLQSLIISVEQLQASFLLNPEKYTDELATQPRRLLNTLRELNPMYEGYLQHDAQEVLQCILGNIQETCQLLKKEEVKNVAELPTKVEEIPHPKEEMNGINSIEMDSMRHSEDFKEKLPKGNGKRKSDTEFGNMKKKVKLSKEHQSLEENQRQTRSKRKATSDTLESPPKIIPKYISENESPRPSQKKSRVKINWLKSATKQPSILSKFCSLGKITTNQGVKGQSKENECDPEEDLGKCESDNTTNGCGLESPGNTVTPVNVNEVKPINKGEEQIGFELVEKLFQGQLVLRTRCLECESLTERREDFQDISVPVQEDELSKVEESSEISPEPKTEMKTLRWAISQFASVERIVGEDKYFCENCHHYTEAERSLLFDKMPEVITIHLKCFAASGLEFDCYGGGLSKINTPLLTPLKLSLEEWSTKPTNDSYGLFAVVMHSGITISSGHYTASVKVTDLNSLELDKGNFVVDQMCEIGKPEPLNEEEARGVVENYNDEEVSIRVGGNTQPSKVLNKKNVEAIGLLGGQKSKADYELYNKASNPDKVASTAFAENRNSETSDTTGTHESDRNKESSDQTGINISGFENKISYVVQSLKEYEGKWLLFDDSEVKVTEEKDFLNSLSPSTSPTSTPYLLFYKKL
Chain of Lysosomal acid glucosylceramidase (Homo sapiens) (P04062 whole entry, looked up): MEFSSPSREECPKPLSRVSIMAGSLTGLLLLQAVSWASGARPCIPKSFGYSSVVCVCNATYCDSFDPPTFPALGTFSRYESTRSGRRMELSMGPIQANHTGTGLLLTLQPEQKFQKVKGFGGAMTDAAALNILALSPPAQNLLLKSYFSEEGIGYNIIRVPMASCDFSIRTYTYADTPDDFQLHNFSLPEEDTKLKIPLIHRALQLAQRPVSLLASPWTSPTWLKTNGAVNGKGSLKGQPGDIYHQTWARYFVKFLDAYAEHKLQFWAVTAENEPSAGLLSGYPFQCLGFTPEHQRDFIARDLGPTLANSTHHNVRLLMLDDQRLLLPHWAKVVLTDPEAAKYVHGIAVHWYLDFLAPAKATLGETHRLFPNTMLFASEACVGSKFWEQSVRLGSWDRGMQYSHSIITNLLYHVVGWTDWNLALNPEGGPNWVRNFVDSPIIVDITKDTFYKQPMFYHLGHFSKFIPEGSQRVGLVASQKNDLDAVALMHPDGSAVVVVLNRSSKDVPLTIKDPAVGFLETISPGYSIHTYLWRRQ
Chain of 3',5'-cyclic-AMP phosphodiesterase 4B (Homo sapiens) (Q07343 whole entry, looked up): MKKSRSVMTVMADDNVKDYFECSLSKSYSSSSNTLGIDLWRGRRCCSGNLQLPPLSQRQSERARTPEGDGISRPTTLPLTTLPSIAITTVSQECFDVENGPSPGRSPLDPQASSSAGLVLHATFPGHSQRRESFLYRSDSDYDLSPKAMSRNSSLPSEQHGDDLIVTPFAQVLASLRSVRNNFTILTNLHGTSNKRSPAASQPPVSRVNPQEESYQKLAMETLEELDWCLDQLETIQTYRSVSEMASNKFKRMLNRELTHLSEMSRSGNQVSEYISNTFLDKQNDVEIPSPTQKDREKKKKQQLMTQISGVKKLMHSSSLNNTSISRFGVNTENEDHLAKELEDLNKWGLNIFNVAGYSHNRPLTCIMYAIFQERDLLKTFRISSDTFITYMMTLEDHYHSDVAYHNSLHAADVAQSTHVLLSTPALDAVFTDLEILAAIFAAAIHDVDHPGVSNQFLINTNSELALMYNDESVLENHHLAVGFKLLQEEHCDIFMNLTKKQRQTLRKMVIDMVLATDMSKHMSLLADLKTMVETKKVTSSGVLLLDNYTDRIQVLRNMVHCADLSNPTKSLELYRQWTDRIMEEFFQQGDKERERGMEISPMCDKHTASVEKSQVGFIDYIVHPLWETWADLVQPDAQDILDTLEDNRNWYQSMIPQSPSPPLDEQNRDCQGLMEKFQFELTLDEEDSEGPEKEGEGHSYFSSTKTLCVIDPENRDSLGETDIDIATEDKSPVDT
Chain of Glucocorticoid receptor (Homo sapiens) (P04150 whole entry, looked up, the tested form may be a part): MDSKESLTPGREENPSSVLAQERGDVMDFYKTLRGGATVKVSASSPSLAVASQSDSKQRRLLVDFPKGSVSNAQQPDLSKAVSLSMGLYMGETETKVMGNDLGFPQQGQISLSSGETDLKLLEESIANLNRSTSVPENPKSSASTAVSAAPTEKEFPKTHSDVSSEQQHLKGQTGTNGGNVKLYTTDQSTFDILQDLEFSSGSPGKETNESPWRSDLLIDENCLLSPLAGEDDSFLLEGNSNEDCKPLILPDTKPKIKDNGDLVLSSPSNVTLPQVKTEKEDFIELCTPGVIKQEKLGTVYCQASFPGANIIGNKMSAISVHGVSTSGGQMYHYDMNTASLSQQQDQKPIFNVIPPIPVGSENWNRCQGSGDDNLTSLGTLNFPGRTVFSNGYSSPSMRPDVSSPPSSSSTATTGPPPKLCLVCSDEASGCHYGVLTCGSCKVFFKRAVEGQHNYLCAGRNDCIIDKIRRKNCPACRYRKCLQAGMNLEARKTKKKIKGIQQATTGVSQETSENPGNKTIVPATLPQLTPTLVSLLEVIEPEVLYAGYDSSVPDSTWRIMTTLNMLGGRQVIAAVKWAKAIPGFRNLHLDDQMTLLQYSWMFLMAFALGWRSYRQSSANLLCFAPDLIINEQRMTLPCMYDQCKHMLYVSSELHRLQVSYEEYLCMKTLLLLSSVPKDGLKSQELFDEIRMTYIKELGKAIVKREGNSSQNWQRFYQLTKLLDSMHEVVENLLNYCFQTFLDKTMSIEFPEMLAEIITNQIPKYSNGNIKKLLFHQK
Chain of Cytochrome P450 2D6 (Homo sapiens) (P10635 whole entry, looked up): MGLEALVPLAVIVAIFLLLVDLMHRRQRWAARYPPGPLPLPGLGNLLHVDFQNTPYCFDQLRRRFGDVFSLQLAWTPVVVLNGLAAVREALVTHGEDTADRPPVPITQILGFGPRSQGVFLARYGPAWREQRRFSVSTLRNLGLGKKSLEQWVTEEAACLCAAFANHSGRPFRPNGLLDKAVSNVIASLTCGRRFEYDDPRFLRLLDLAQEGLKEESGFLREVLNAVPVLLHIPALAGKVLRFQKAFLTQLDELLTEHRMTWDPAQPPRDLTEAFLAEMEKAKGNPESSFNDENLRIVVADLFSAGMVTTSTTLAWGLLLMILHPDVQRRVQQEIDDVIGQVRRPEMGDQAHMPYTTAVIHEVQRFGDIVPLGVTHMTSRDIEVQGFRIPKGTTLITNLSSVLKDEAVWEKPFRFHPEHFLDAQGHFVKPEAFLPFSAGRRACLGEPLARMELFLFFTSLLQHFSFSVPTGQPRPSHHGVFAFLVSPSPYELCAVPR

Row | Compound | Potency [1] | activity change, negative = inhibition [2] | Potency [3] | activity, negative = inhibition [4] | Potency [5] | Potency [6] | Potency [7] | Potency [8] | Potency [9] | activity change, negative = inhibition [10] | max response [10, 14] [%] | max response [10, 15] [%] | activity change, negative = inhibition [11] | Potency [12] | Potency [13]
1 | O=C(c1cccc(F)c1)N1CCC2(CC1)CCN(C(c1ccccc1)c1ccccc1)CC2 | > 11.4 µM (inactive) | 2.86% (inactive) | 10 µM (active) | -6.67% (inactive) | > 46 µM (inactive) | inactive | inactive | 5.01 µM (active) | 3.16 µM (active) | 4.65% (inactive) | 12.8 | 19.8 |  |  | 
2 | O=C(c1cc(C(F)(F)F)cc(C(F)(F)F)c1)N1CCC[C@@]2(CCN(c3ccncc3)C2)C1 | > 11.4 µM (inactive) | 6.68% (inactive) | inactive | 1.59% (inactive) | > 46 µM (inactive) | inactive | inactive | inactive |  | 1.83% (inactive) | -11 | -5.86 |  |  | 
3 | CN1CC[C@@]2(CCCN(C(=O)c3cccn3C)C2)C1 | > 11.4 µM (inactive) | 0.737% (inactive) | inactive | -1.28% (inactive) | > 46 µM (inactive) | inactive | inactive | inactive |  | 2.7% (inactive) | -0.284 | 4.15 | 9.28% (inactive) |  | 
4 | CN1CCN(c2ncc3ncc(=O)n(Cc4cccs4)c3n2)CC1 | > 11.4 µM (inactive) | -18.1% (inactive) | 3.98 µM (active) | -10.9% (inactive) | > 46 µM (inactive) | inactive | inactive | inactive |  | 4.27% (inactive) | 26.8 | 33.1 |  | > 9.22 µM (inactive) | 
5 | COc1ccccc1CNc1ccnc(-c2ccccc2C(F)(F)F)n1 | > 11.4 µM (inactive) | -18.3% (inactive) | 10 µM (active) | 4.24% (inactive) | > 46 µM (inactive) | inactive | inactive | inactive |  | 5.29% (inactive) | -3.33 | 2.88 |  | > 46 µM (inactive) | 20 µM (active)
6 | O=c1cnc2cnc(N3CCOCC3)nc2n1C[C@H]1CCCO1 | > 11.4 µM (inactive) | 2.78% (inactive) | 10 µM (active) | -3.88% (inactive) | > 46 µM (inactive) | inactive | inactive | inactive |  | 5.43% (inactive) | 13.3 | 22.5 |  | > 9.22 µM (inactive) | 
7 | COc1ccc2[nH]cc(CCNc3nc(-c4ccoc4)nc4ccccc34)c2c1 | 8.61 µM (active) | -4.09% (inactive) | 0.398 µM (active) | -9.95% (inactive) | > 46 µM (inactive) | inactive |  | inactive |  | 9.94% (inactive) | 6.9 | 18.2 |  | > 46 µM (inactive) | 
8 | c1ccc2c(Nc3ccncc3)nc(-c3ccc4c(c3)OCO4)nc2c1 | 2.47 µM (active) | 4.72% (inactive) | 1.26 µM (active) | -10.5% (inactive) | > 46 µM (inactive) | inactive |  | inactive |  | -19.5% (inactive) | 5.68 | -11.9 |  | > 46 µM (inactive) | 39.8 µM (active)
9 | CN(C)Cc1ccccc1-c1ccc2ncnc(N(C)Cc3ccco3)c2c1 | > 11.4 µM (inactive) | 3.42% (inactive) | 2 µM (active) | -16.1% (inactive) | > 46 µM (inactive) | inactive |  | inactive | 2 µM (active) | 3.94% (inactive) | 7.91 | 12.6 |  | > 46 µM (inactive) | inactive
10 | O=C(c1cnccn1)N1CCC2(CCCN(c3cccc(-c4ccccc4)c3)C2)CC1 | > 11.4 µM (inactive) | -16.1% (inactive) | 20 µM (active) | -8.34% (inactive) | > 46 µM (inactive) | inactive |  | inactive |  | -1.76% (inactive) | 20.5 | 18.4 | 5.03% (inactive) |  | 
11 | CN(C)Cc1ccccc1-c1ccc2ncnc(NC3CC3)c2c1 | > 11.4 µM (inactive) | 24% (inactive) |  | -14.6% (inactive) | > 46 µM (inactive) | inactive | inactive |  |  | 9.69% (inactive) | 12.6 | 24.1 | -9.4% (inactive) | > 46 µM (inactive) | inactive
12 | Cc1noc(C)c1-c1nccc(N2CCNCC2)n1 | > 11.4 µM (inactive) | 14.5% (inactive) |  | -0.568% (inactive) | > 46 µM (inactive) | inactive | inactive |  |  | 6.06% (inactive) | 6.93 | 14.7 | -5.44% (inactive) | > 46 µM (inactive) | inactive
